From article PMC7862700, “An all-to-all approach to the identification of sequence-specific readers for epigenetic DNA modifications on cytosine”

Key:
Experiment in all cases: DAPPL (digital affinity profiling via proximity ligation, sequencing); 10 mM Tris-HCl pH 7.5, 50 mM NaCl, 1 mM DTT, 4% glycerol, room temperature, 30 min; GST-TFs on glutathione beads, 16-mer random dsDNA library, 0.1% formaldehyde crosslink after washing; high values mean tight binding
Conditions in all cases: protein: recombinant; tags: N-terminal GST; dsDNA, one strand shown
[1] = molecular target: T1, FLI1 (Homo sapiens, UniProt Q01543 1-452)
T1 sequence: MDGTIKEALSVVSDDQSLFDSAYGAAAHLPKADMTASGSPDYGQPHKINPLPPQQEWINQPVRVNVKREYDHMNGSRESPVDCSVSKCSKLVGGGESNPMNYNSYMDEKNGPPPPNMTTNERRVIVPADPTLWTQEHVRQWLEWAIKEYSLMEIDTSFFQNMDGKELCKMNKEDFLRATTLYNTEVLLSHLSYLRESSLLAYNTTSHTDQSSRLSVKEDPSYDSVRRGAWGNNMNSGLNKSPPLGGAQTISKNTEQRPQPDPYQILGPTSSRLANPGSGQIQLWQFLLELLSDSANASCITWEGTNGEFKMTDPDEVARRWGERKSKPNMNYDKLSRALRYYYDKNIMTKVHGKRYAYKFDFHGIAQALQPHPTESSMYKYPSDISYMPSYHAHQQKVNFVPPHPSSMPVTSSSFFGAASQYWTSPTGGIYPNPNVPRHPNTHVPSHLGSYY
Summary of the method: (§1)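 Human transcription factors were made in yeast as GST fusions, captured on glutathione beads and barcoded with DNA. With a tag-only sample included, the pool was incubated with 200 nmole of a random double-stranded 16-mer DNA library in Tris/NaCl/DTT/glycerol buffer at room temperature for 30 min, then crosslinked with 0.1% formaldehyde after washing, ligated by proximity, amplified and sequenced. For binding signal, each hexamer's read frequency for a factor is divided by its frequency for the tag-only sample.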

[2] = molecular target: T2, ELK1 (Homo sapiens, UniProt P19419 1-428)
T2 sequence: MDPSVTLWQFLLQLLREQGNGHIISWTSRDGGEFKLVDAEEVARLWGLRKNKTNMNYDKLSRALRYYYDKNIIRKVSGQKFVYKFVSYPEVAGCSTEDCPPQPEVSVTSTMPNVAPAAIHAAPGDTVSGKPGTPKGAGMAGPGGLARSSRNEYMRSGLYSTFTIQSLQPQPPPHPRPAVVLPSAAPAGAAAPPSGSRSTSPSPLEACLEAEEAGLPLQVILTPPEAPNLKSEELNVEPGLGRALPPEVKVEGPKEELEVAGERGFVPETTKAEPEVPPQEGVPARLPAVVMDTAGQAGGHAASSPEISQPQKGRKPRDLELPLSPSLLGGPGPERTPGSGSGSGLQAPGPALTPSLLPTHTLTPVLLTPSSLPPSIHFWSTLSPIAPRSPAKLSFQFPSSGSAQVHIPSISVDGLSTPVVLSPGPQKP
Summary of the method: as §1

[3] = molecular target: T3, GABPA (Homo sapiens, UniProt Q06546 1-454)
T3 sequence: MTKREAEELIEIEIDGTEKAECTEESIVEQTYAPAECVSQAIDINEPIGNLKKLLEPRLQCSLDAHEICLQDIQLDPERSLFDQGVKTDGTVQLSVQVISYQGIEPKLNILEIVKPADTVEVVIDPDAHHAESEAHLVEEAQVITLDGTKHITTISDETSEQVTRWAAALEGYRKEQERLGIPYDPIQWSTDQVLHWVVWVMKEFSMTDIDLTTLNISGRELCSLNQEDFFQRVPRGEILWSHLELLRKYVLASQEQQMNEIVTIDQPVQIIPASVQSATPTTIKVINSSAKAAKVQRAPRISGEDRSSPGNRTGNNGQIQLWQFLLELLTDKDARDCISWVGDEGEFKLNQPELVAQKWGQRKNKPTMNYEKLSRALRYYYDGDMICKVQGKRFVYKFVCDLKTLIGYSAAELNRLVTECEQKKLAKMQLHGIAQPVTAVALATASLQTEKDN
Summary of the method: as §1

[4] = molecular target: T4, ERG (Homo sapiens, UniProt P11308 1-479)
T4 sequence: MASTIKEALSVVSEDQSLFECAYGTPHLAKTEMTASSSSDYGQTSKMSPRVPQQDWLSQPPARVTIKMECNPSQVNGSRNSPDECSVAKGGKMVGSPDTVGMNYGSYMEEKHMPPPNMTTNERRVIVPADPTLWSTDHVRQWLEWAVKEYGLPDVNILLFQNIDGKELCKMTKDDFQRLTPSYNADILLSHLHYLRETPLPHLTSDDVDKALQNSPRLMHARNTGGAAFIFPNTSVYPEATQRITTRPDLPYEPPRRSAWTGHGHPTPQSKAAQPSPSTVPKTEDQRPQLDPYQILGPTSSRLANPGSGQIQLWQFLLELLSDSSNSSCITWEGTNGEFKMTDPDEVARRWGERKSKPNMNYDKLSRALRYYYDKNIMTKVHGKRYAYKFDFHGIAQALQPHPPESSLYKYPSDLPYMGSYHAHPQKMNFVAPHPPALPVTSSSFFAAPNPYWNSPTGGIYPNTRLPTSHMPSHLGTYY
Summary of the method: as §1

[5] = molecular target: ELF1 (Homo sapiens, UniProt P32519 1-619)
ELF1, sequence (P32519 whole entry): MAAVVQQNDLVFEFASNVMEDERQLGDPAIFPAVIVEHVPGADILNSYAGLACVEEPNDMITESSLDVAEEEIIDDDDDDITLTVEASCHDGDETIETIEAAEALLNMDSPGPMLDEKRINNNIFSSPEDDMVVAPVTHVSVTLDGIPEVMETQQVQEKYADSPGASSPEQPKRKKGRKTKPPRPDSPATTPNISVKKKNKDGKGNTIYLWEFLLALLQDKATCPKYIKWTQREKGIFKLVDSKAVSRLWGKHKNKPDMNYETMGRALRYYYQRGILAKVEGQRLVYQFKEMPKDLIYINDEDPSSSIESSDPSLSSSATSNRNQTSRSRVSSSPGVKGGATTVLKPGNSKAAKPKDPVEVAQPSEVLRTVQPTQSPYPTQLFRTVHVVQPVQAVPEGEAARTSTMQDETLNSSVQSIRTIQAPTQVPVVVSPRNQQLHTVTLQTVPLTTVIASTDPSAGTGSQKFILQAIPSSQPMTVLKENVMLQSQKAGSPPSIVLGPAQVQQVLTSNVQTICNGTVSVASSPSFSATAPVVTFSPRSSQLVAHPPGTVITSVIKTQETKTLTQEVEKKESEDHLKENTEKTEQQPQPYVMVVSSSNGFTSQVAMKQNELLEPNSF
Summary of the method: as §1

[6] = molecular target: T5, EHF (Homo sapiens, UniProt Q9NZC4 1-300)
T5 sequence: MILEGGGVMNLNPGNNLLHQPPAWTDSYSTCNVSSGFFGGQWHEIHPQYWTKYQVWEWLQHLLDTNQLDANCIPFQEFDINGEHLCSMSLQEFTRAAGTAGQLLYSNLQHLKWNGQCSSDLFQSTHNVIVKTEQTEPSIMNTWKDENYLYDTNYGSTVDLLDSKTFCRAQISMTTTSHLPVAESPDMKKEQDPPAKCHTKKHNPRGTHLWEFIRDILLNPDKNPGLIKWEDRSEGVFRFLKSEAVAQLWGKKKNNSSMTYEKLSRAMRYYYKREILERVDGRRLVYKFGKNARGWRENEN
Summary of the method: as §1

[7] = molecular target: SPI1 (Homo sapiens, UniProt P17947 1-270)
Summary of the method: as §1

[8] = molecular target: SPIB (Homo sapiens, UniProt Q01892 1-262)
SPIB, sequence (Q01892 whole entry): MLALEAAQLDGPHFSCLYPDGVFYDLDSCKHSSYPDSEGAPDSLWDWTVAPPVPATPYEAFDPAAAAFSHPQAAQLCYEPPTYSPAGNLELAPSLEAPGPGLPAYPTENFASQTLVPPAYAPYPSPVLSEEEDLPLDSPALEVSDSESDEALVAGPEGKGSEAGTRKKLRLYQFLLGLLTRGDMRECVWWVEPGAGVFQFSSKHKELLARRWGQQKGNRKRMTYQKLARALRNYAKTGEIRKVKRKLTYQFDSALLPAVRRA
Summary of the method: as §1

[9] = molecular target: T6, ELK3 (Homo sapiens, UniProt P41970 1-407)
T6 sequence: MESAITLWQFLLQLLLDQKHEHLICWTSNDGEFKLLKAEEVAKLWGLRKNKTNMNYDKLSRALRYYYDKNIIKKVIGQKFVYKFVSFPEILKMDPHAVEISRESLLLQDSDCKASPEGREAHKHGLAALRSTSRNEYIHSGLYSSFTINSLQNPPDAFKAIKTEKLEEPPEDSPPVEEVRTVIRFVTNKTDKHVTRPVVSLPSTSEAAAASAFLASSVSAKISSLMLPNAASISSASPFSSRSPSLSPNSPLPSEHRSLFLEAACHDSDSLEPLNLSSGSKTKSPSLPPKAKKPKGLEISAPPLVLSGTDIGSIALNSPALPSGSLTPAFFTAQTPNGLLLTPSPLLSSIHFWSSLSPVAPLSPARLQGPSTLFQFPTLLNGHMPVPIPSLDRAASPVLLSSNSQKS
Summary of the method: as §1

[10] = molecular target: T7, FEV (Homo sapiens, UniProt Q99581 1-238)
T7 sequence: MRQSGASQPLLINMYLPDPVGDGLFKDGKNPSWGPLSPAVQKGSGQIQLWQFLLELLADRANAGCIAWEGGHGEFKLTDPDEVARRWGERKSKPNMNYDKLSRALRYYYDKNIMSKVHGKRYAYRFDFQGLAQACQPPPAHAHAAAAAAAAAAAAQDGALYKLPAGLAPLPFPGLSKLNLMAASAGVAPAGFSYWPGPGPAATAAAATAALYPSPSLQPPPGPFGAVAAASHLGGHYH
Summary of the method: as §1

[11] = molecular target: ETV5 (Homo sapiens, UniProt P41161 1-510)
ETV5, sequence (P41161 whole entry): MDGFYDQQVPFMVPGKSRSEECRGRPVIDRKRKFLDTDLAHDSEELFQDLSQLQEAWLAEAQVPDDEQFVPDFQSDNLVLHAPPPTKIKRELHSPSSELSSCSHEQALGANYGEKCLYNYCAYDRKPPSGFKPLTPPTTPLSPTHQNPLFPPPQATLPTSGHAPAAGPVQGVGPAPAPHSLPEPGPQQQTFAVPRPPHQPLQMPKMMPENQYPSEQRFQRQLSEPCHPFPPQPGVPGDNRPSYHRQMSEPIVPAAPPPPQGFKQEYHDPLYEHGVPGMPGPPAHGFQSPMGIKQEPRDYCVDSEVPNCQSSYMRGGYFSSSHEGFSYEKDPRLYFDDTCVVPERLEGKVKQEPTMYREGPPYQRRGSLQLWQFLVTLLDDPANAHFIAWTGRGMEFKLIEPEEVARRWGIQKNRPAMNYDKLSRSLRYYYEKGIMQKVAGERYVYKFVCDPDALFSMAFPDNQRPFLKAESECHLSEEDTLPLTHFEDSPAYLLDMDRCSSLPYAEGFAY
Summary of the method: as §1

[12] = molecular target: T8, SPIC (Homo sapiens, UniProt Q8N5J4 1-248)
T8 sequence: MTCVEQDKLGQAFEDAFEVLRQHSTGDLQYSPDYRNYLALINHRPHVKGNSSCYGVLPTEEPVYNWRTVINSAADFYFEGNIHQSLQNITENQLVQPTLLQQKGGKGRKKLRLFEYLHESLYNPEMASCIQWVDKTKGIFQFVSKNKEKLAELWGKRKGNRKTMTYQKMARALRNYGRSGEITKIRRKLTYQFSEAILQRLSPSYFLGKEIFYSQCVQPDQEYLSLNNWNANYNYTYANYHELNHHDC
Summary of the method: as §1

[13] = molecular target: ELF4 (Homo sapiens, UniProt Q99607 1-663)
ELF4, sequence (Q99607 whole entry): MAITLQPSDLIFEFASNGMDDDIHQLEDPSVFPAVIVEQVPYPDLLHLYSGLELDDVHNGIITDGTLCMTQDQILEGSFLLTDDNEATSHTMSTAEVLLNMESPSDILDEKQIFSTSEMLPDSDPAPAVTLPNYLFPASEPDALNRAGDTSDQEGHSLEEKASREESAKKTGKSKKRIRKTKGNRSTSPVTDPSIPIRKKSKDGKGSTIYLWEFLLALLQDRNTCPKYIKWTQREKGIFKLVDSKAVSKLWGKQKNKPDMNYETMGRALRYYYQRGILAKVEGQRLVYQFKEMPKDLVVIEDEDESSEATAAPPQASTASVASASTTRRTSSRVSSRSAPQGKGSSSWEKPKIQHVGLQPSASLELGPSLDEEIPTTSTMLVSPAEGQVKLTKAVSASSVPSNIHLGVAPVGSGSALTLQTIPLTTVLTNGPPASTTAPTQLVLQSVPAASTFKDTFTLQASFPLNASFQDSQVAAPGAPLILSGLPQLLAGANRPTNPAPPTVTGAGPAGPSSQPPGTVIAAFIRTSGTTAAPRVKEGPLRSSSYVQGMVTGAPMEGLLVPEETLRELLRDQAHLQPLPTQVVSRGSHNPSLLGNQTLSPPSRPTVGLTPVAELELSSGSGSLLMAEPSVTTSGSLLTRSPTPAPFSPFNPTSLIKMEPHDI
Summary of the method: as §1

[14] = molecular target: T9, ELK4 (Homo sapiens, UniProt P28324-2 1-405)
T9 sequence: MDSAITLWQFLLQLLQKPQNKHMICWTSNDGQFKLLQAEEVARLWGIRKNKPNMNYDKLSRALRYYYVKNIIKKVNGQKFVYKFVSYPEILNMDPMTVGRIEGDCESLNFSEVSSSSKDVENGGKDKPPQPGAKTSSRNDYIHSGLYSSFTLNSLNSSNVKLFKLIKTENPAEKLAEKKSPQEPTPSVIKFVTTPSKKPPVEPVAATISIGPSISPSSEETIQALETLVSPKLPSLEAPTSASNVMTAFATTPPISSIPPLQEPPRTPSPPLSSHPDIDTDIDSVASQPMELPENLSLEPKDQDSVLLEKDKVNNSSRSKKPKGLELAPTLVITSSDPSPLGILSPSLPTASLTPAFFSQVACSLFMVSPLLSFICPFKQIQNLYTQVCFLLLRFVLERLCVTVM
Summary of the method: as §1

[15] = molecular target: T10, ETV2 (Homo sapiens, UniProt O00321 1-342)
T10 sequence: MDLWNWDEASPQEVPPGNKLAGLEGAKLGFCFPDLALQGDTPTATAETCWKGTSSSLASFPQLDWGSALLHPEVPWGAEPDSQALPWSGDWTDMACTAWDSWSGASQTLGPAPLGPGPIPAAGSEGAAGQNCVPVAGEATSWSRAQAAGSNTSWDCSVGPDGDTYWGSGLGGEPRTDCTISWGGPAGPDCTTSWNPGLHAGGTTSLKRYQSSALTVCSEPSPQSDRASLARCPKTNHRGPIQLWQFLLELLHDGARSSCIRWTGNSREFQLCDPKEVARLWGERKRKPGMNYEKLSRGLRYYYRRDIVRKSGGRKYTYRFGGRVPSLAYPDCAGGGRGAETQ
Summary of the method: as §1

[16] = molecular target: T11, ELF3 (Homo sapiens, UniProt P78545 1-371)
T11 sequence: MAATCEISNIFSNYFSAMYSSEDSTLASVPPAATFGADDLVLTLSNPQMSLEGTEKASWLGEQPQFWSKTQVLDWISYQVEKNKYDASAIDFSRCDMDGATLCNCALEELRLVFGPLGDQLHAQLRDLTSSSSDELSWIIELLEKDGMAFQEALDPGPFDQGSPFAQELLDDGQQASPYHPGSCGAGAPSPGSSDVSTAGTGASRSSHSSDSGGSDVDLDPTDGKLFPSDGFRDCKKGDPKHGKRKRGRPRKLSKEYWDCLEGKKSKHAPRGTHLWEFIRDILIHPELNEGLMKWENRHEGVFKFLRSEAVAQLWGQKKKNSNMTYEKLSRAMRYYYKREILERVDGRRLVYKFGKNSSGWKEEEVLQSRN
Summary of the method: as §1

[17] = molecular target: ETV1 (Homo sapiens, UniProt P50549 1-477)
ETV1, sequence (P50549 whole entry): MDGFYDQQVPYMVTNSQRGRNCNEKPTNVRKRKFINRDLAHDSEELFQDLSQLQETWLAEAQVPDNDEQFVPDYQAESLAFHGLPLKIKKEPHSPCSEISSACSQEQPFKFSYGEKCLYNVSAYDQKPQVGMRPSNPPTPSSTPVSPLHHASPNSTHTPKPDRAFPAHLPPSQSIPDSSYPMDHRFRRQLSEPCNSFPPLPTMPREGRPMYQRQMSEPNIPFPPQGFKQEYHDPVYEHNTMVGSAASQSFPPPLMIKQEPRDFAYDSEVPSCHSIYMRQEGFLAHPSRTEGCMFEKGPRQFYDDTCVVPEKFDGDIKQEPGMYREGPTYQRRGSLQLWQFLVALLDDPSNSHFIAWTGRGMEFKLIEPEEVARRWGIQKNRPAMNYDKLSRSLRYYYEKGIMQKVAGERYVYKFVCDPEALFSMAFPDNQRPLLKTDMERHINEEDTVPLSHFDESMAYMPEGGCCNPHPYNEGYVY
Summary of the method: as §1

Row | Sequence | binding signal [1] | binding signal [2] | binding signal [3] | binding signal [4] | binding signal [5] | binding signal [6] | binding signal [7] | binding signal [8] | binding signal [9] | binding signal [10] | binding signal [11] | binding signal [12] | binding signal [13] | binding signal [14] | binding signal [15] | binding signal [16] | binding signal [17]
1 | AGGAAG | 1.24 fold enrichment (6-mer frequency, TF over GST control) | 1.32 fold enrichment (6-mer frequency, TF over GST control) | 1.24 fold enrichment (6-mer frequency, TF over GST control) | 1.63 fold enrichment (6-mer frequency, TF over GST control) | 1.23 fold enrichment (6-mer frequency, TF over GST control) | 1.57 fold enrichment (6-mer frequency, TF over GST control) | 2.12 fold enrichment (6-mer frequency, TF over GST control) | 1.44 fold enrichment (6-mer frequency, TF over GST control) | 1.26 fold enrichment (6-mer frequency, TF over GST control) | 1.24 fold enrichment (6-mer frequency, TF over GST control) | 1.44 fold enrichment (6-mer frequency, TF over GST control) | 1.51 fold enrichment (6-mer frequency, TF over GST control) | 1.21 fold enrichment (6-mer frequency, TF over GST control) | 1.11 fold enrichment (6-mer frequency, TF over GST control) | 1.4 fold enrichment (6-mer frequency, TF over GST control) | 1.52 fold enrichment (6-mer frequency, TF over GST control) | 1.5 fold enrichment (6-mer frequency, TF over GST control)
2 | GTACCT | 1.36 fold enrichment (6-mer frequency, TF over GST control) | 1.16 fold enrichment (6-mer frequency, TF over GST control) | 1.26 fold enrichment (6-mer frequency, TF over GST control) | 1.16 fold enrichment (6-mer frequency, TF over GST control) | 1.22 fold enrichment (6-mer frequency, TF over GST control) | 1.29 fold enrichment (6-mer frequency, TF over GST control) | 1.12 fold enrichment (6-mer frequency, TF over GST control) | 1.18 fold enrichment (6-mer frequency, TF over GST control) | 1.1 fold enrichment (6-mer frequency, TF over GST control) | 1.14 fold enrichment (6-mer frequency, TF over GST control) | 1.26 fold enrichment (6-mer frequency, TF over GST control) | 1.44 fold enrichment (6-mer frequency, TF over GST control) | 1.23 fold enrichment (6-mer frequency, TF over GST control) | 1.25 fold enrichment (6-mer frequency, TF over GST control) | 1.32 fold enrichment (6-mer frequency, TF over GST control) | 1.57 fold enrichment (6-mer frequency, TF over GST control) | 1.27 fold enrichment (6-mer frequency, TF over GST control)
